Test results taken from PubChem BioAssay AID720566 (Broad Institute, 2013).
Measured potencies and affinities stand elsewhere. A number with no mark means an inactive call.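 The calls were made as follows: active = in all runs, an absorbance decrease of 25% or more of the average positive control decrease; inconclusive = runs conflict, with both active and inactive results; inactive = all runs inactive, opposite-direction effects included.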

Molecular target: Protein disulfide-isomerase A6 (Homo sapiens) (UniProt Q15084)
Test: inhibitors of ERp5-mediated insulin aggregation, dose response, biochemical, turbidity, absorbance 650 nm, cherry-picked samples (AID 720566)
Details: Recombinant ERp5 insulin aggregation; series mostly up to 35 µM; activity change, negative = inhibition: at the top concentration

Chain of Protein disulfide-isomerase A6 (Homo sapiens) (Q15084 whole entry, looked up): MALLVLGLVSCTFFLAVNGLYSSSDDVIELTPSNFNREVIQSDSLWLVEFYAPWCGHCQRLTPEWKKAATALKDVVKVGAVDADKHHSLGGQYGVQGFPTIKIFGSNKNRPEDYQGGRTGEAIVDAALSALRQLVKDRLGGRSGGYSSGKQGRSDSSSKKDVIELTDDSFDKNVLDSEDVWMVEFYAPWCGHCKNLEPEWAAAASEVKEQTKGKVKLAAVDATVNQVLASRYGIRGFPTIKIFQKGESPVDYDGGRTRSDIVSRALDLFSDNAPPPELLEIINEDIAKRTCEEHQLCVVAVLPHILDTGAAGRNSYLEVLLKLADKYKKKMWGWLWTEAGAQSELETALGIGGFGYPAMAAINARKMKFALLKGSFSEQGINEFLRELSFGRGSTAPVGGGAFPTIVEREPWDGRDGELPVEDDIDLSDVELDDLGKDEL

Question: For O=C(N/N=C1\CCCc2ccccc21)c1ccccc1Cl, which “activity change, negative = inhibition” value is on record?
Answer: The value was -19.1%.

Question: How did the “activity change, negative = inhibition” value turn out when CCCN(C)C[C@@H]1Oc2cc(-c3ccc(F)cc3)ccc2S(=O)(=O)N([C@@H](C)CO)C[C@@H]1C was run?
Answer: Its value is 4.34%.

Question: With CCN(CC)S(=O)(=O)c1cc(NC(=O)c2ccc(-n3cncn3)c([N+](=O)[O-])c2)ccc1C as the molecule, how does the “activity change, negative = inhibition” value read?
Answer: The value was -4.42%.

Question: Which “activity change, negative = inhibition” value does the source give for C[C@@H]1CN([C@H](C)CO)C(=O)c2cccc(NC(=O)Nc3cccc4ccccc34)c2O[C@H]1CN(C)C(=O)Nc1ccc(C(F)(F)F)cc1 here?
Answer: The value was -10.1%.

Question: For CC(C)C#Cc1cnc2c(c1)C(=O)N([C@@H](C)CO)C[C@@H](C)[C@H](CN(C)C(=O)c1ccccc1F)O2, which “activity change, negative = inhibition” value is on record?
Answer: Its value is 4.66%.

Question: C[C@H](CO)N1C[C@H](C)[C@@H](CN(C)S(=O)(=O)c2cn(C)cn2)Oc2ccc(NC(=O)c3ccncc3)cc2CC1=O was tested. Which “activity change, negative = inhibition” value did it give?
Answer: Its value is 1.49%.

Question: For O=C(C[C@@H]1C[C@H]2c3cc(NC(=O)CC4CC4)ccc3O[C@H]2[C@@H](CO)O1)NCc1ccc(-c2ccccc2)cc1, which “activity change, negative = inhibition” value is on record?
Answer: Its value is 4.66%.

Question: For C[C@@H]1CCCCO[C@@H](CN(C)C(=O)CCC(F)(F)F)[C@H](C)CN([C@@H](C)CO)C(=O)c2cc(NS(=O)(=O)c3ccc(Cl)cc3)ccc2O1, which “activity change, negative = inhibition” value is on record?
Answer: The value was 5.59%.

Question: CCC(=O)Nc1ccc2c(c1)C(=O)N(C)[C@H]1CC[C@@H](CC(=O)NCC3CC3)O[C@H]1CO2 was tested. Which “activity change, negative = inhibition” value did it give?
Answer: Its value is 1.64%.

Question: O=C(Nc1ccncc1)C1CC(=O)N(c2ccccc2)C1 (stereo not drawn) was tested. Which “activity change, negative = inhibition” value did it give?
Answer: The value was 23.2%.

Question: How did the “activity change, negative = inhibition” value turn out when C[C@H](CO)N1C[C@H](C)[C@@H](CN(C)Cc2ccc(C(=O)O)cc2)Oc2ccc(NS(=O)(=O)c3cccs3)cc2CC1=O was run?
Answer: The value was 3.54%.

Question: Which “activity change, negative = inhibition” value does the source give for COc1cccc(CC(=O)NNC(=O)CN(C)S(=O)(=O)c2ccc(C)cc2)c1 here?
Answer: Its value is 6%.

Question: C[C@H]1CN([C@@H](C)CO)C(=O)c2cc(-c3cccc(C#N)c3)cnc2O[C@@H]1CN(C)Cc1cncnc1 was tested. Which “activity change, negative = inhibition” value did it give?
Answer: The value was 1.3%.

Question: How did the “activity change, negative = inhibition” value turn out when C[C@H](CO)N1C[C@H](C)[C@H](CN(C)Cc2cncnc2)Oc2ncc(-c3cccc(C#N)c3)cc2C1=O was run?
Answer: The value was 1.45%.

Question: Which “activity change, negative = inhibition” value does the source give for COc1ccc2c3c([nH]c2c1)[C@@H](CO)N(C(=O)C1CCCC1)CC31CCN(C(=O)NC(C)C)CC1 here?
Answer: The value was 4.34%.

Question: CN(C)C(=O)C[C@H]1C[C@H]2c3cc(NS(C)(=O)=O)ccc3O[C@H]2[C@H](CO)O1 was tested. Which “activity change, negative = inhibition” value did it give?
Answer: Its value is -4.66%.

Question: With CCCNC(=O)C[C@@H]1C[C@@H]2c3cc(NS(C)(=O)=O)ccc3O[C@@H]2[C@H](CO)O1 as the molecule, how does the “activity change, negative = inhibition” value read?
Answer: Its value is 1.83%.

Question: Which “activity change, negative = inhibition” value does the source give for O=C(C[C@H]1C[C@H]2c3cc(NC(=O)CC4CC4)ccc3O[C@H]2[C@@H](CO)O1)NCc1ccc(-c2ccccc2)cc1 here?
Answer: The value was -10.3% [at 30 µM].

Question: How did the “activity change, negative = inhibition” value turn out when C[C@@H]1CN([C@@H](C)CO)S(=O)(=O)c2ccc(C#Cc3cccnc3)cc2O[C@H]1CN(C)C(=O)CN(C)C was run?
Answer: Its value is 0.482%.

Question: For COc1ccc(NC(=O)Nc2ccc3c(c2)C(=O)N([C@H](C)CO)C[C@H](C)[C@@H](CN(C)C(=O)C2CCCCC2)OCCCC[C@H](C)O3)cc1, which “activity change, negative = inhibition” value is on record?
Answer: Its value is 10.1%.

Question: For COCC(=O)N1CC2(C1)CN(Cc1ccccc1F)[C@H](CO)c1[nH]c3cc(OC)ccc3c12, which “activity change, negative = inhibition” value is on record?
Answer: The value was -8.2%.

Question: CCC[C@@H](CN1CCC[C@H]1CN1C(N)=NC[C@H]1CC(C)C)N1C[C@@H]([C@H](C)CC)N(CCCC2CCCC2)C1=N was tested. Which “activity change, negative = inhibition” value did it give?
Answer: The value was 8.04%.

Question: How did the “activity change, negative = inhibition” value turn out when COC(=O)C[C@H]1C[C@@H]2c3cc(NC(=O)Cc4ccncc4)ccc3O[C@@H]2[C@@H](CO)O1 was run?
Answer: The value was 2.05%.

Question: For COc1ccc(S(=O)(=O)Nc2ccc3c(c2)C(=O)N([C@H](C)CO)C[C@H](C)[C@H](CN(C)C(=O)Nc2ccccc2)O3)cc1, which “activity change, negative = inhibition” value is on record?
Answer: Its value is -9.35%.

Question: How did the “activity change, negative = inhibition” value turn out when CC(C)C#Cc1ccc2c(c1)O[C@@H](CN(C)C(=O)C1CC1)[C@@H](C)CN([C@@H](C)CO)S2(=O)=O was run?
Answer: Its value is -7.81%.

Question: Which “activity change, negative = inhibition” value does the source give for Cc1cccc(S(=O)(=O)N(C)C[C@H]2OCc3cnnn3CCCC(=O)N([C@@H](C)CO)C[C@H]2C)c1 here?
Answer: The value was 4.42%.

Question: For CCCNC(=O)C[C@@H]1C[C@H]2c3cc(NS(C)(=O)=O)ccc3O[C@H]2[C@@H](CO)O1, which “activity change, negative = inhibition” value is on record?
Answer: Its value is -8.39%.

Question: Cc1ccc(NC(=O)COc2ccccc2)c(NC(=O)c2ccco2)c1 was tested. Which “activity change, negative = inhibition” value did it give?
Answer: Its value is 2.38%.

Question: How did the “activity change, negative = inhibition” value turn out when C[C@H]1CN([C@@H](C)CO)C(=O)Cc2cc(NC(=O)c3ccncc3)ccc2O[C@H]1CN(C)S(=O)(=O)c1cn(C)cn1 was run?
Answer: The value was 2.8%.

Question: For C[C@H]1CN([C@@H](C)CO)C(=O)c2cccc(NC(=O)c3nc4ccccc4s3)c2O[C@@H]1CN(C)C(=O)Nc1ccc(C(F)(F)F)cc1, which “activity change, negative = inhibition” value is on record?
Answer: Its value is 4.47%.

Question: With CCC(=O)Nc1ccc2c(c1)C(=O)N(C)[C@H]1CC[C@H](CC(=O)NCC3CC3)O[C@H]1CO2 as the molecule, how does the “activity change, negative = inhibition” value read?
Answer: The value was -1.49%.

Question: Which “activity change, negative = inhibition” value does the source give for Cc1noc(C)c1NC(=O)N(C)C[C@H]1Oc2c(NS(=O)(=O)c3ccc(Cl)cc3)cccc2C(=O)N([C@@H](C)CO)C[C@@H]1C here?
Answer: Its value is -1.25% [at 30 µM].

Question: How did the “activity change, negative = inhibition” value turn out when CC(=O)Nc1ccc2c(c1)C(=O)N(C)[C@@H]1CC[C@@H](CC(=O)NCC3CC3)O[C@H]1CO2 was run?
Answer: The value was 4.34%.
